The values that follow come from PubChem BioAssay (NCI).

Several values for one entry are separate records, joined by “and”; a condition that tells them apart may be missing. Equal entries are not always repeated. This is part of a sample that, as a whole, favours compounds with a hit. Of some 83,000 tested, about 20% had one in any assay.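 Single-concentration screen, 48 h exposure, 96-well plates. Endpoint: percent growth. Below 10 = active.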 Activity calls are given as the source filed them.

In this assay the test system is MDA-MB-468 breast. Description: NCI-60 one-dose screen, 48 h (100 = growth as untreated, 0 = no growth, -100 = all killed). To be noted: 10 µM unless noted.
As for `CN(C)CCCN1c2ccccc2Sc2ccc(Cl)cc21`, the growth was 9.1% (active) and 105% (inactive) and 77.4% (inactive). To `Cc1ccc2sc3c(c2c1)OC(N)=C(C#N)C3c1ccc(Cl)cc1` (stereo unspecified) belongs -18.7% (active); to `Oc1ccc(CSc2nnc(-c3ccncc3)n2-c2ccccc2)c2cccnc12`, 14.2% (inactive). For `Nc1nc(Cl)cc(=O)n1Cc1ccccc1` the value was 97.3% (inactive); for `C#CCOc1cccc(/C(N)=N/C(N)=N/c2nc3ccccc3s2)c1`, 76.4% (inactive); for `COC(=O)[C@]12CC[C@@H](C)[C@H](C)[C@@H]1C1=CC[C@@H]3[C@@]4(C)C[C@@H](O)[C@H](O)[C@@](C)(CO)C4=CC[C@@]3(C)[C@]1(C)CC2`, -66.4% (active). As to `Nc1c(Br)cc(O)c2c1C(=O)c1ccccc1C2=O`, the growth is -9.43% (active).

Take `O=C(CSc1nc(-c2ccccc2)cn1-c1ccc(Cl)cc1)c1ccc([N+](=O)[O-])cc1`: the growth is 72.5% (inactive). To `C=C1C[C@H](O)[C@H](Br)C(C)(C)[C@@]12CCC(C)=C(Cl)C2` belongs -28.3% (active).

In the case of `O=C(NCCCNc1cc(-c2cn(-c3ccccc3)nc2-c2cccc(O)c2)ccn1)Nc1cccc(C(F)(F)F)c1`, the growth was 11.2% (inactive). To `CCOC(=O)C#Cc1c(C(=O)OCC)nnn1Cc1ccc(C(F)(F)F)cc1` belongs -25.7% (active); to `O=S(=O)(NCCCNc1nccc(-c2[nH]c(-c3ccccc3)nc2-c2ccc(Cl)c(O)c2)n1)c1cccc(F)c1`, 50.9% (inactive); to `COc1ccc2c(c1)OC1=C(C(=O)OC1)C2c1cc(OC)c2c(c1)OCCO2` (stereo unspecified), 1.92% (active).

For `COc1c(O)c(O)cc2c3c(oc12)CC(c1ccc2c(c1)OCO2)CC3=O` (stereo unspecified), the growth was 79.9% (inactive). For `CCOC(=O)C1C(=O)C=C(c2ccccc2)CC1c1sc(N(C)Cc2ccccc2)nc1Cl` (stereo unspecified) the value was 80.9% (inactive); for `CCc1nc(N)nc(N)c1C#CC(C)c1cc(-c2ccnc(C)c2)c2oc(C)nc2c1` (stereo unspecified), -20.6% (active). To `Cc1ccsc1[C@H]1c2[nH]c3ccccc3c2C[C@H]2C(=O)N(CCCCCCC(=O)NO)CC(=O)N12` belongs 46.6% (inactive); to `CN(C)c1ccc(/C=C/C(=O)c2ccc(-n3cc(CN4CCN(c5cc6c(cc5F)c(=O)c(C(=O)O)cn6C5CC5)CC4)nn3)cc2)cc1`, 32.9% (inactive). To `Fc1ccc(Nc2nc3nonc3nc2Nc2ccc(I)cc2)cc1` belongs -14.7% (active); to `CNC(=O)c1cc(Oc2ccc(NC(=O)Nc3ccc(Cl)c(OC(F)(F)F)c3)c(F)c2)ccn1`, 14.7% (inactive); to `Cc1ccc(NC(=O)Nc2c(Cl)cccc2Cl)cn1`, 72.8% (inactive). Regarding `COc1ccc(Cl)c([N+](=O)[O-])c1`, the growth was 99.9% (inactive). For `C=C1C(=O)O[C@H]2[C@H]1CC/C(COC(=O)NCCCCCCCCNC(=O)OC/C1=C/CC[C@@]3(C)O[C@H]3[C@H]3OC(=O)C(=C)[C@@H]3CC1)=C\CC[C@@]1(C)O[C@@H]21` the value was -46.1% (active); for `COc1ccc(/C=C2\Oc3cc(OCCCN4CCCC4)ccc3C2=O)c(OC)c1`, 62% (inactive); for `Cc1nc(/N=C(\N)NC(=O)Nc2ccccc2Cl)sc1C`, 2.23% (active). To `Cc1ccc(NC(=O)c2[nH]c(SCCN(C)C)nc2-c2ccc(F)cc2)cc1Nc1ccc2ncn(C)c(=O)c2c1` belongs 92.1% (inactive); to `COc1ccc(/C=N/C2=C(C#N)C(c3cccc(Cl)c3)c3c(ccc4ccccc34)O2)cc1` (stereo unspecified), 3.32% (active); to `CSc1nn2c(-c3cc4cc(Br)ccc4oc3=O)ccnc2c1C#N`, 109% (inactive). Regarding `Cn1c(=O)c2[nH]c(CCCc3nc4c([nH]3)c(=O)n(C)c(=O)n4C)nc2n(C)c1=O`, the growth was 103% (inactive). `CCc1cccc2c3c(sc12)C(c1ccc(F)cc1)C(C#N)=C(N)O3` (stereo unspecified): the growth is 31.2% (inactive). To `N#C/C(=C\c1ccccc1Cl)c1cc2ccccc2[nH]1` belongs 58.1% (inactive); to `CC(C)(C)[Si](C)(C)OC1[C@@H](CNC(=O)NC(=O)NC(N)=O)O[C@@H](n2cnc3c(NC(=O)Nc4ccccc4)ncnc32)[C@H]1O[Si](C)(C)C(C)(C)C` (stereo partly specified), 99.1% (inactive); to `Cc1c(C(N)=O)sc2c1c(=O)n(Cc1ccccc1)c1nnc(Nc3ccccc3)n21`, 108% (inactive). Turning to `COc1ccc(/C=C/C(=O)c2ccc(B(O)O)cc2)cc1O`, the growth is 66.8% (inactive). Take `CC(=O)c1ccc2c(c1)CCN2`: the growth was 104% (inactive). As to `Cc1n(Cc2ccc3ccccc3c2)cc[n+]1Cc1ccc2ccccc2c1`, the growth is -22.8% (active).
